According to PubChem BioAssay AID651813 (National Center for Advancing Translational Sciences (NCATS), 2012):
The whole screen tested about 2,100 compounds, of which about 1,100 (52%) were called active. Inconclusive results (about 27%) are left out. So high a share suggests a set chosen from earlier hits. The list shows a part of the results. Values without a mark were called inactive. The call rests on the fitted dose curve; in most records, active means well fitted inhibition curve with a large enough effect; inconclusive means small, poorly fitted or top-dose-only effect; inactive means no such curve, though single readings can be large or run the other way.

target: DNA dC->dU-editing enzyme APOBEC-3G (Homo sapiens) (UniProt Q9HC16); test: qHTS for inhibitors of Vif-A3G interactions: Cherry picks counterscreen; conditions: HeLa A3G-eYFP + Vif (tagged APOBEC3G with the HIV-1 protein that degrades it), eYFP fluorescence, 24 h;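 further: hits raise yellow fluorescence by blocking Vif-driven A3G-eYFP degradation; nearly all actives have a fitted effect of over 70% in size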;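 on max response: max response given as percent of control signal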
Sequence (Q9HC16 whole entry, looked up): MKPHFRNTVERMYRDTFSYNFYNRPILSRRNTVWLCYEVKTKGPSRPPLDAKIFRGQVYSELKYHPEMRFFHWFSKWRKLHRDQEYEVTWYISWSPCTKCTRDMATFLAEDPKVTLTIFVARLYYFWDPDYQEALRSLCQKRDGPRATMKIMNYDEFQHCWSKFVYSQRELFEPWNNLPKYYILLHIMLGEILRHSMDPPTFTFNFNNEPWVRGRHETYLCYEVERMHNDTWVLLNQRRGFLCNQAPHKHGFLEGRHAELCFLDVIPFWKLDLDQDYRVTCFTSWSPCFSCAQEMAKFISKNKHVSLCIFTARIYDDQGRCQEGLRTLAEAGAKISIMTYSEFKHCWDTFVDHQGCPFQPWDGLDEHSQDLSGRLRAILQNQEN
Text: The recent discovery and characterization of host restriction factors, which provide a potent defense to invading retroviruses, has provided new targets for antiviral drug development. APOBEC3G (A3G) and APOBEC3F (A3F) are potent cytidine deaminases that block HIV-1 replication; HIV-1 expresses the Vif protein, which counteracts A3G and A3F by binding to them and inducing their proteasomal degradation. The Vif-A3G and Vif-A3F interactions provide two potential targets for development of small molecules which can interfere with the ability of Vif to degrade A3G or A3F. […] To identify inhibitors that can interfere with Vif mediated degradation of A3G and A3F, we have developed Hela cell lines that stably express A3G or A3F tagged with eYFP at the C-terminal end (A3G-eYFP or A3F-eYFP, respectively) and Vif. In the absence of an inhibitor, Vif induces degradation of A3G-eYFP and A3F-eYFP, and the cells are not fluorescent. In the presence of an inhibitor, it is expected that Vif will be unable to degrade A3G-eYFP and/or A3F-eYFP, resulting in an increase in yellow fluorescence. In this counterscreen assay, Vif A3G was screened against the cherry picks ordered from the MLSMR. NIH Chemical Genomics Center [NCGC] NIH Molecular Libraries Probe Centers Network [MLPCN] MLPCN Grant: MH093245 Assay Submitter (PI): Vinay Pathak, National Cancer Institute
A3G-Vif cells were harvested from T225 flask and resuspended in phenol free OPTI-MEM medium with 5% FBS. Then 5 uL of 140,000 cells/mL resuspended cells was dispensed into each well of low base Aurora COC 1,536-well plates (black walled, clear bottom) using a Multidrop Combi dispenser. After overnight culture at 37 deg C with 5% CO2, a total of 23 nL of compounds at 5 selected concentrations from the NPC or positive control (2 mM stock of MG132) in DMSO was transferred to each well of the assay plate using a pintool (Kalypsys, San Diego, CA), and the plates were further incubated at 37 deg C with 5% CO2 for 24 hours. After that, the plates were measured on Acumen Explorer (TTP Lab Tech). The fluorescence was detected by 488 nm/Ex and […].
Potency means the concentration at half of the fitted maximal effect.

Compound	Potency	max response [%]
O=C(Nc1ccc(Cl)cc1)Nc1ccon1	–	-27.2
CS(=O)(=O)N1N=C(c2ccccc2)CC1c1ccc2c(c1)OCO2 (centres undefined)	12.5 µM (active)	–
CN(/N=C/c1ccc(-c2ccc([N+](=O)[O-])cc2)o1)c1ccccc1	1.16 µM (active)	–
CCC(C)[C@H](NC(=O)N1CC(=O)Nc2ccccc21)C(=O)Nc1ccccc1C (some centres undefined)	9.94 µM (active)	–
NC(=O)CSc1nc2c(sc3ccccc32)c(=O)n1CCCC(=O)NCC1CCCO1 (centres undefined)	–	-5.1
COc1ccc(-c2cnc3c(NC=O)cc(-c4ccoc4)cn23)cc1OC	11.2 µM (active)	–
Nc1cccc(CCc2nc3cc4ccccc4cc3[nH]2)c1	4.98 µM (active)	–
Cc1c(C(=O)C(=O)N2CCCc3ccccc32)c2ccccc2n1C	11.2 µM (active)	–
CCCN1C(=O)C(Cc2nc3ccccc3c(=O)n2CC)c2cc(Br)ccc21 (centres undefined)	–	11.6
COc1cccc(/C(O)=C/c2nc3ccc(C(=O)NCCc4ccc(Cl)cc4)cc3[nH]c2=O)c1	20.6 µM (active)	–
CN(C)c1ccc(/C=C/c2ccnc3c(Cl)ccc(Cl)c23)cc1	3.26 µM (active)	–
COc1ccc(/C=C2\CN(Cc3ccccc3)C/C(=C\c3ccc(OC)c(O)c3)C2=O)cc1O	6.27 µM (active)	–
Cc1ccc2nc(-c3ccccn3)c(Nc3ccccc3C)n2c1	–	5.76
COc1ccc(NC(=O)CSc2ccc3c4c(cccc24)C(=O)c2ccccc2-3)cc1	14.6 µM (active)	–
O=C(COc1ccccc1-c1ccccc1)NN=C1CCCC1	–	-18.6
CCOC(=O)CCc1ccc(NC(=O)/C=C/c2ccc([N+](=O)[O-])o2)cc1	11.6 µM (active)	–
O=[N+]([O-])c1ccc(N/N=C/C=C/c2ccco2)cc1	18.4 µM (active)	–
Cc1ccc(O)c(NC(=O)c2cc(-c3ccccc3O)no2)c1	23.1 µM (active)	–
N#C/C(=C/c1ccc(O)c(O)c1)c1nc2ccccc2[nH]1	3.14 µM (active)	–
O=C(Nc1nc(NC(=O)c2ccco2)n(-c2ccccc2)n1)c1ccccc1	–	-0.0667

Compound	Potency	max response [%]
Cc1cnc(NC(=O)CC(C)c2ccccc2)s1 (centres undefined)	5.59 µM (active)	–
C/C(CCc1ccc2c(c1)OCO2)=N\NC(=S)NC(C)C	–	4.06
CCC(C)Sc1ccc(-c2nc3cc(C)ccn3c2NC2CCCCC2)cc1 (centres undefined)	–	26.9
O=C(O)c1ccc(N/N=C/C(Br)=C/c2ccccc2)cc1	–	24.8
COc1ccccc1NC(=O)c1sc2ncn(CC(=O)Nc3ccccc3)c(=O)c2c1C	18.4 µM (active)	–
COc1cc(C2c3cc4c(cc3C(OC3OC5COC(c6cccs6)OC5C(O)C3O)C3COC(=O)C23)OCO4)cc(OC)c1O (centres undefined)	–	-84.8
CN(C)c1ccc(/C=C/c2ccnc3ccccc23)cc1C=O	5.17 µM (active)	–
CCOc1cc(/C=C2\CCC/C(=C\c3cc(Cl)c(O)c(OCC)c3)C2=O)cc(Cl)c1O	17.7 µM (active)	–
COc1cc(C2Nc3ccc4ncccc4c3C3=C2C(=O)CCC3)ccc1O (centres undefined)	14 µM (active)	–
CCOc1cc(/C=C(\C#N)c2nc(-c3cccs3)c(NC(C)=O)s2)ccc1O	–	51.1
CC(C)CN(CC(C)C)c1ccc(/C=C/c2ccnc3ccccc23)cc1	16.4 µM (active)	–
Cc1ccc(N=C2NC(=O)/C(=C/c3cccn3C)S2)cc1	14 µM (active)	–
COc1ccc(-c2nnc(SCC(=O)NCc3ccccc3)nc2-c2ccc(OC)c(OC)c2)cc1OC	2.59 µM (active)	–
Cc1ccc2c(/C=C/c3c[nH]c4ccccc34)ccnc2c1C	5.8 µM (active)	–
N#CC1=C(S)N(c2ccc(F)cc2)C2(CCCCC2)NC1=O	–	4.28
CCS(=O)(=O)N1CCc2cc(C(=O)N3CCN(c4cccc(C(F)(F)F)c4)CC3)ccc21	–	-3.11
O=C(C(=O)N1CCN(c2ccccc2Cl)CC1)c1c[nH]c2ccccc12	–	-13.1
NNC(=O)c1oc2nc(-c3ccccc3)cc(-c3ccco3)c2c1N	18.4 µM (active)	–
N#CC1=C(N)Oc2c(sc3ccccc23)C1c1ccco1 (centres undefined)	12.5 µM (active)	–
CC(/C=C/c1ccc(N(C)C)cc1)=N\N=C(/N)SC1CC(=O)N(c2ccc(C(=O)O)cc2)C1=O (centres undefined)	–	-29.3

Compound	Potency	max response [%]
CCn1c2ccccc2c2cc(NC(=O)CNCc3ccccc3OC)ccc21	6.27 µM (active)	–
N#C/C(=C/c1ccc(N2CCOCC2)o1)c1ccc(Cl)cc1	2.31 µM (active)	–
Cc1nc(-c2ccc(Cl)cc2)sc1C(=O)NN	15.8 µM (active)	–
CN(C)c1ccc(/C=N/NC(=O)c2ccccc2Cl)cc1	4.98 µM (active)	–
Clc1ccc(/C=N/NC2=Nc3cccc4cccc2c34)cc1	20.6 µM (active)	–
Nc1c(C(=O)N/N=C/c2cccnc2)oc2nc(-c3ccccc3)cc(-c3ccco3)c12	8.2 µM (active)	–
COc1ccc(C2=NOC(C(=O)NCc3ccc(F)cc3)C2)cc1OC (centres undefined)	1.12 µM (active)	–
Nc1c(C(=O)C2CC2)sc2nc(-c3cccs3)cc(C(F)(F)F)c12	0.461 µM (active)	–
N#C/C(=C\c1ccccc1[N+](=O)[O-])C(=O)NCc1ccccc1	–	2.31
CO/N=C\CC(=O)Nc1ccc(Cl)c(Cl)c1	9.94 µM (active)	–
O=C(CC1CC2CCC1C2)Nc1nc(-c2ccccn2)cs1 (centres undefined)	–	10.6
O=C(NC(=S)Nc1ccccc1N1CCCCC1)c1ccccc1	–	8.17
N#Cc1c(Nc2ccccc2)[n+]([O-])c2ccc(Cl)cc2[n+]1[O-]	–	26.1
CCN(CC)c1ccc(/C=C(/C#N)c2nc3ccccc3[nH]2)c(OC(C)C)c1	–	42
c1cc(SC2CCCCC2)cc(-c2nc3cnccn3c2NC2CCCCC2)c1	–	17.4
COc1ccc2c(n1)Sc1nc3ccccc3nc1N2	3.26 µM (active)	–
Cc1sc2nc(SCC(=O)N3CCOCC3)[nH]c(=O)c2c1-c1ccccc1	–	-5.17
Cc1ccc2oc(/N=C(\N)NC(=O)C(C)(C)C)nc2c1	–	-19
S=C(NC1CCCCC1)N(CCc1ccccc1)CCc1ccccc1	–	-10.7
